Potency data for 107 compounds are collected here from PubChem BioAssay AID2289 (National Center for Advancing Translational Sciences (NCATS), 2010).

Out of some 340,000 compounds screened, about 3,300 (0.97%) were called active. About 9% were inconclusive and are not listed. The call rests on the fitted dose curve; in most records, active means well fitted inhibition curve with a large enough effect; inconclusive means small, poorly fitted or top-dose-only effect, or effect the other way; inactive means flat fitted curve, though single readings scatter. The list shows a part of the results.
Potency means the concentration at half of the fitted maximal effect.

A short description of this assay: qHTS Assay for Modulators of miRNAs and/or Inhibitors of miR-21. Further: nearly all actives have a fitted effect of over 55% in size. As to conditions: HeLa miR-21-FLuc reporter, luciferase luminescence, 48 h; actives lower the signal. The gist of the method: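 Using DMEM plus 10% FBS, HeLa miR-21-FLuc cells are incubated with test compounds (final up to about 40uM) for 48 hours; firefly luciferase signal is then imaged following reagent-mediated lysis.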
Background: Quantitative high-throughput screening tests each substance at several concentrations.
With `Cc1csc(SCc2nnc(-c3ccc(Cl)cc3)o2)n1`, the Potency is 4.65 µM (active). In the case of `O=C(CSc1nc2ccccc2s1)N/N=C/c1ccccc1C(=O)O`, the Potency was 16.5 µM (active). On to `Cc1c(C=O)c2cc(OCc3ccccc3)ccc2n1C`, for which the Potency was 4.14 µM (active). For `COc1ccc(-c2nc3n(c2C)Cc2ccccc2-3)cc1` the value was 6.56 µM (active). `Cc1ccc(N=Nc2c(O)[nH]c3ccc(F)cc23)cc1`: the Potency was 1.31 µM (active).

On to `Oc1[nH]c2ccccc2c1N=Nc1ccc(F)cc1`, for which the Potency is 5.85 µM (active). On to `CCOC(=O)c1c(C)[nH]c(C(=O)CSc2nccc(C)n2)c1C`, for which the Potency was 4.65 µM (active). Regarding `CCOC(=O)c1c(C)[nH]c(C(=O)COC(=O)C2CC2C)c1C` (configuration not stated), the Potency was 2.61 µM (active). Consider `CCOC(=O)c1c(C)[nH]c(C(=O)CSc2ccc(Cl)cc2)c1C`, for which the Potency is 7.36 µM (active). `CCOC(=O)c1c(C)[nH]c(C(=O)COC(=O)CNC(=O)c2ccccc2Cl)c1C`: the Potency was 13.1 µM (active). For the compound `CCOC(=O)c1c(C)[nH]c(C(=O)COC(=O)CCSc2ccccc2)c1C`, the Potency is 13.1 µM (active).

`O=C(COc1ccc(F)cc1Br)NCc1ccccn1`: the Potency was 14.7 µM (active). For `Cc1cc(Cl)c2oc(C(=O)N3CCN(c4cccc(C)n4)CC3)c(C)c2c1` the value was 4.65 µM (active); for `CN1CCN(c2ccc(NC(=O)c3cc4ccccc4o3)cc2)CC1`, 0.927 µM (active); for `Cc1nn(-c2ccccc2)c(Cl)c1/C=N/NC(=O)c1ccnn1C`, 5.21 µM (active). For `Cc1ccc(-c2nnc3ccccc3c2C(=O)Nc2ccc(F)cc2)cc1` the value was 6.56 µM (active); for `N/C(=N\OC(=O)c1ccco1)c1ccc(Cl)cc1`, 4.65 µM (active); for `CCN(CC)c1ccc(N=Nc2nn(C)c(C)c2[N+](=O)[O-])cc1`, 0.736 µM (active). For the compound `CN1CCN(C(=S)c2ccc(-c3cccc(Cl)c3Cl)o2)CC1`, the Potency was 5.21 µM (active). Turning to `C/C(CC(=O)Nc1cc(C)cc(C)c1)=N\NC(=O)c1ccccn1`, the Potency was 4.65 µM (active).

For the compound `C=CCNC(=S)NNC(=O)COc1ccc2cc(Br)ccc2c1`, the Potency was 7.36 µM (active). Turning to `COc1ccc(Br)c(-c2nnc(CS(=O)(=O)c3ccccc3)o2)c1`, the Potency was 14.7 µM (active). For `N/C(=N\OC(=O)COc1ccc(Br)cc1Cl)c1ccncc1` the value was 0.927 µM (active). Take `CCCCn1cnc2c(oc3ccccc32)c1=O`: the Potency was 13.1 µM (active). Consider `Fc1ccc(CSc2ccc(-c3ccco3)nn2)cc1`, for which the Potency was 8.26 µM (active). `C=CCn1c(NCc2ccc3c(c2)OCO3)nc2ccccc21`: the Potency was 9.27 µM (active). In the case of `O=C(NC12CC3CC(CC(C3)C1)C2)c1ccc(-c2ccc(Br)cc2)o1`, the Potency is 7.36 µM (active). With `FC(F)(F)c1cccc(N/N=C/c2ccccc2)c1`, the Potency was 6.56 µM (active). For `C/C(=N\N=c1/sc2ccccc2n1C)c1ccccn1` the value was 11.7 µM (active); for `COc1ccc(-c2nnc(SCC(=O)c3cccs3)o2)c(OC)c1`, 6.56 µM (active); for `Cc1cc(Cl)c2oc(C(=O)N(C)C3CCOC3)c(C)c2c1` (configuration not stated), 14.7 µM (active). Take `Cc1cc2cc(CCNC(=O)c3cccs3)c(=O)[nH]c2cc1C`: the Potency was 3.69 µM (active). As to `O=[N+]([O-])c1ccccc1COc1ccc(Cl)c2cccnc12`, the Potency was 0.293 µM (active).

For the compound `COc1cc(SC)ccc1C(=O)Nc1ccc2c(c1)CCC2`, the Potency is 1.31 µM (active). Turning to `CC(C)n1c(/C=C/c2ccccc2)nc2ccccc21`, the Potency was 6.56 µM (active). For `Cc1cc(C)n2nc(-c3cccc(Br)c3)cc2n1` the value was 3.29 µM (active); for `O=c1cccccc1NN=C1CCCCCC1`, 3.29 µM (active); for `NC(=O)c1cnn(-c2cc(Oc3ccccc3)ncn2)c1N`, 2.07 µM (active). As to `Cc1ccccc1-c1nnc(SCC(=O)N(C)c2ccccc2)o1`, the Potency was 16.5 µM (active). For `Cn1c(-c2ccc3nc(N)sc3c2)nc2cc(N)ccc21` the value was 18.5 µM (active); for `N/C(=N\OC(=O)Cc1cccs1)c1ccc(Br)cc1`, 16.5 µM (active); for `COc1cccc(C(=O)/C=C/Nc2ccc(S(=O)(=O)Nc3onc(C)c3C)cc2)c1`, 13.1 µM (active). For `COc1ccc(C(=O)Nc2nnc(S(=O)(=O)N3CCC(C)CC3)s2)cc1OC` the value was 0.464 µM (active). Regarding `Cc1oc(C(C)(C)C)cc1C(=O)Nc1ccc(C(=O)O)cc1`, the Potency was 8.26 µM (active). `CCOc1ccc2c(c1)c(N=Nc1cccc(C(=O)O)c1)c(O)n2C`: the Potency is 6.56 µM (active). For the compound `COc1ccccc1Nc1nc(N)nc(CSC(=S)N2CCOCC2)n1`, the Potency is 16.5 µM (active).

For `C/C(=N/NC(=O)c1ccc(C)s1)c1ccncc1`, the Potency is 16.5 µM (active). For `Cc1ccc2c(c1)COc1c3ccc(C(=O)N4CCCCC4)cc3nn1-2` the value was 3.69 µM (active). For `Cc1ccc(C)c(NC(=O)c2cc(-c3cc(C)ccc3O)n[nH]2)c1` the value was 5.21 µM (active). Turning to `CCC(=O)Nc1cc(C(=O)OCC(=O)c2ccccc2)ccc1C`, the Potency is 1.85 µM (active). For `CNC(=O)/C(C#N)=C/c1ccc(-c2ccc(OC)cc2[N+](=O)[O-])o1` the value was 18.5 µM (active). As to `O=C(COc1ccc(Cl)cc1)Nc1ccc(-c2nc3cc(Cl)ccc3o2)c(O)c1`, the Potency was 7.36 µM (active). On to `CN(C)/C=C/C(=O)c1cnc(-c2ccccc2Cl)s1`, for which the Potency was 18.5 µM (active). `COc1cc2cc(C#N)c(SCC(=O)N3CCOCC3)nc2cc1OC`: the Potency is 11.7 µM (active). Regarding `CC(=O)Nc1ccc2c(c1)ncn2-c1ccccc1`, the Potency is 7.36 µM (active). Turning to `C=COC(=O)CSc1nc(-c2cccs2)ccc1C#N`, the Potency is 0.927 µM (active).

For the compound `COc1ccc(CCn2nc(C)c([N+](=O)[O-])c2C)cc1`, the Potency is 4.14 µM (active). Take `Cc1ccc2nc(NC(=S)NC(=O)c3ccco3)sc2c1`: the Potency was 0.736 µM (active). For `Cn1cc([N+](=O)[O-])c(C(=O)Nc2ccc3nc(-c4ccccc4)[nH]c3c2)n1` the value was 14.7 µM (active); for `O=C(O)c1cccc(N/N=C/c2ccc(OC(F)(F)F)cc2)c1`, 0.0521 µM (active). For `O=C(COC(=O)c1cc2ccccc2oc1=O)Nc1ccc(F)cc1F` the value was 6.56 µM (active); for `Cc1nnc(SCc2nc(N)nc(Nc3ccccc3)n2)s1`, 11.7 µM (active); for `Cc1ccc(-c2cc(C(=O)O)n(Cc3ccccc3)n2)cc1`, 14.7 µM (active). For `CCCCOC(=O)Nc1ccc(C(C)C)cc1` the value was 11.7 µM (active); for `Cc1ccc(NC(=O)C2Cc3ccccc3O/C2=N\O)cc1C` (configuration not stated), 14.7 µM (active); for `O=C1c2ccccc2NC(c2ccccc2O)N1c1ccc(F)cc1` (configuration not stated), 2.93 µM (active). In the case of `O=c1cccccc1NN=C1CCCCC1`, the Potency was 11.7 µM (active). In the case of `CC(C)OC(=O)CSc1nc(N)c(C#N)cc1C#N`, the Potency was 5.85 µM (active). On to `COc1cccc(-n2cnc3sc(C)c(C)c3c2=O)c1`, for which the Potency is 11.7 µM (active).

For the compound `CC1CCN(c2nc3ccc(C(=O)NCCCN4CCCCC4)cc3s2)CC1`, the Potency is 0.0927 µM (active). As for `Cc1cccc2nc(COc3ccc(Cl)c4cccnc34)cn12`, the Potency is 16.5 µM (active). Regarding `NNC(=O)c1cccc(COc2ccc3c(c2)CCC3)c1`, the Potency is 0.185 µM (active).

In the case of `N#Cc1ccccc1NC(=O)c1cccc(COc2ccc(Cl)cc2Cl)c1`, the Potency was 1.65 µM (active). As to `O=C(CNC(=O)c1cccs1)c1ccc(Br)cc1`, the Potency is 3.29 µM (active). As for `Cc1ccc(C(=O)NC(=S)NCC2CCCO2)cc1Br` (configuration not stated), the Potency was 8.26 µM (active). For `O=C(NC1CCCC1)c1cc(-c2ccc(Cl)cc2)on1` the value was 1.65 µM (active). As to `CC(=O)c1sc2nc(-c3ccco3)ccc2c1N`, the Potency was 14.7 µM (active).

For the compound `CCCNC(=O)c1cccc(COc2ccccc2OC)c1`, the Potency is 2.07 µM (active). For the compound `CCC(=O)c1ccc(OCc2ccccc2)c(OC)c1`, the Potency is 6.56 µM (active).

For `COc1ccccc1OCCNC(=O)c1ccc2c(c1)CCC2`, the Potency was 5.85 µM (active).

On to `COc1ccccc1OCCNC(=O)c1ccc(Br)cc1`, for which the Potency is 16.5 µM (active).

As to `Cc1ccc(OCCNC(=O)c2ccc(C)cc2)cc1`, the Potency is 14.7 µM (active). Regarding `Clc1cccc(Cl)c1Cn1ccc(C2CC2)n1`, the Potency was 10.4 µM (active).

In the case of `O=C(NCc1ccccc1)c1c[nH]c2cc3c(cc2c1=O)OCCO3`, the Potency is 2.33 µM (active). Turning to `Cc1cc(O)ccc1N/C=C/c1onc(C)c1[N+](=O)[O-]`, the Potency was 1.04 µM (active). For `Cc1ccc(N/C=C/c2onc(C)c2[N+](=O)[O-])cc1` the value was 0.185 µM (active). `O=C(c1ccc2ccccc2n1)N1CCN(c2ccccc2Cl)CC1`: the Potency was 16.5 µM (active).

In the case of `Oc1ccccc1N1CCN(c2ccc3ccccc3n2)CC1`, the Potency was 0.826 µM (active). Consider `CN(C)c1cnn(-c2ccccc2)c(=O)c1Cl`, for which the Potency was 14.7 µM (active). For `CC(=O)Nc1ccc(OCC(O)Cn2ccnc2)cc1` (configuration not stated) the value was 16.5 µM (active).

For the compound `COc1ccc(-c2cnc3ccccc3n2)cc1NC(=O)CNC(=O)c1ccccc1`, the Potency was 6.56 µM (active).

Regarding `CCOC(=O)c1ccc2c(c1)NCc1cccc(OC)c1O2`, the Potency is 3.29 µM (active).

For the compound `CCN(CC)c1ccc(/C=N/N2CCOCC2)c(O)c1`, the Potency is 2.93 µM (active).

In the case of `Cc1cccc(NC(=O)Nc2cc(C)cc(C)n2)c1`, the Potency was 0.736 µM (active). For `Cc1ccc(NC(=O)Nc2cccc(C)n2)cc1` the value was 2.07 µM (active); for `COc1cccc(NC(=S)Nc2cc(C)cc(C)n2)c1`, 4.65 µM (active). `CSc1ccc(NC(=O)Nc2cc(C)ccn2)cc1`: the Potency was 0.104 µM (active). With `Cc1cc(C)nc(NC(=O)/C=C/c2ccccc2Cl)c1`, the Potency was 2.07 µM (active). For the compound `CC(NC(=O)c1ccccc1NC(=O)c1ccco1)C(=O)O` (configuration not stated), the Potency was 6.56 µM (active). With `CN(C)/C=N/c1nc(-c2ccc3ccccc3c2)cs1`, the Potency is 1.31 µM (active). For `COc1ccc(-c2csc(N)n2)cc1F`, the Potency was 9.27 µM (active). Take `COc1ccc(-c2cn3cccc(C)c3n2)cc1F`: the Potency is 0.927 µM (active). Take `Nc1nc(-c2ccc3ccccc3c2)cs1`: the Potency is 1.65 µM (active).

For `COc1ccc(NC(=O)/C=C/c2ccccc2)cn1`, the Potency was 1.65 µM (active). As for `CCOC(=O)c1ccc(OS(=O)(=O)c2ccccc2)c(OC)c1`, the Potency is 1.31 µM (active). In the case of `COc1ccccc1NC(=S)N/N=C/c1ccc(O)cc1`, the Potency was 0.736 µM (active). Turning to `COc1ccc(/C=C/C(=O)Nc2ccccc2)cc1OC`, the Potency is 4.14 µM (active).
